# Laboratory results as given in publication PMC5540273 (PLoS ONE, 2017).
# Values joined by “and” are separate entries in the source; they are usually repeats but may differ in a detail not shown here. Equal entries are not always repeated. Where two headings read alike, the source gives them in different places.
# Legend:
# Conditions in all cases: n = 1
# DAPK2 = tested on: DAPK2
# DAPK3 = tested on: DAPK3
# DCAMKL1 = tested on: T1, DCAMKL1
# T1 construct: gene DCLK1
# DCAMKL2 = tested on: T2, DCAMKL2
# T2 construct: gene DCLK2
# DCAMKL3 = tested on: T3, DCAMKL3
# T3 construct: gene DCLK3
# DDR1 = tested on: DDR1
# DDR2 = tested on: DDR2
# DLK = tested on: T4, DLK
# T4 construct: gene MAP3K12
# DMPK2 = tested on: T5, DMPK2
# T5 construct: gene CDC42BPG
# DMPK = tested on: DMPK
# DRAK1 = tested on: T6, DRAK1
# T6 construct: gene STK17A
# DRAK2 = tested on: T7, DRAK2
# T7 construct: gene STK17B
# DYRK1A = tested on: DYRK1A
# DYRK1B = tested on: DYRK1B
# DYRK2 = tested on: DYRK2
# EGFR = tested on: EGFR
# EIF2AK1 = tested on: EIF2AK1
# EPHA1 = tested on: EPHA1
# EPHA2 = tested on: EPHA2
# EPHA3 = tested on: EPHA3
# [1] = concentration: 1 μM, replicates: in singlicate
# [2] = concentration: 1 μM,replicates: in singlicate, 1 µM
# 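Note: KINOMEscan kinase panel screen.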
compound,measurement,setting,value
Cn1ccc2ncnc(Oc3ccc(Nc4nc5ccccc5[nH]4)cc3)c21,%Inh,DAPK2; [1],0%
same,%Inh,DAPK3; [1],3%
same,%Inh,DCAMKL1; [1],0%
same,%Inh,DCAMKL2; [1],0%
same,%Inh,DCAMKL3; [1],0%
same,%Inh,DDR1; [1],0%
same,%Inh,DDR2; [1],16%
same,%Inh,DLK; [1],0%
same,%Inh,DMPK2; [1],0%
same,%Inh,DMPK; [1],0%
same,%Inh,DRAK1; [1],0%
same,%Inh,DRAK2; [1],2%
same,%Inh,DYRK1A; [1],0%
same,%Inh,DYRK1B; [1],5%
same,%Inh,DYRK2; [1],0%
same,%Inh,EGFR; [1],0%
same,%Inh,EIF2AK1; [1],0%
same,%Inh,EPHA1; [1],0%
same,%Inh,EPHA2; [1],0%
same,%Inh,EPHA3; [1],2%
Cc1cccc(-c2nc(Nc3ccc4[nH]ncc4c3)c3ccccc3n2)n1 [GW857175],%Inh,DAPK2; [1],20%
same,%Inh,DAPK3; [1],28%
same,%Inh,DCAMKL1; [1],0%
same,%Inh,DCAMKL2; [1],14%
same,%Inh,DCAMKL3; [1],0%
same,%Inh,DDR1; [1],39%
same,%Inh,DDR2; [1],17%
same,%Inh,DLK; [1],0%
same,%Inh,DMPK2; [1],72%
same,%Inh,DMPK; [1],4%
same,%Inh,DRAK1; [1],13%
same,%Inh,DRAK2; [1],10%
same,%Inh,DYRK1A; [1],24%
same,%Inh,DYRK1B; [1],11%
same,%Inh,DYRK2; [1],40%
same,%Inh,EGFR; [1],0%
same,%Inh,EIF2AK1; [1],5%
same,%Inh,EPHA1; [1],12%
same,%Inh,EPHA2; [1],1%
same,%Inh,EPHA3; [1],0%
Clc1cc(Cl)cc(Nc2ccnc(Nc3cc(Cl)cc(Cl)c3)n2)c1 [GSK175726],%Inh,DAPK2; [1],19%
same,%Inh,DAPK3; [1],23%
same,%Inh,DCAMKL1; [1],0%
same,%Inh,DCAMKL2; [1],0%
same,%Inh,DCAMKL3; [1],0%
same,%Inh,DDR1; [1],6%
same,%Inh,DDR2; [1],24%
same,%Inh,DLK; [1],11%
same,%Inh,DMPK2; [1],18%
same,%Inh,DMPK; [1],0%
same,%Inh,DRAK1; [1],0%
same,%Inh,DRAK2; [1],6%
same,%Inh,DYRK1A; [1],0%
same,%Inh,DYRK1B; [1],19%
same,%Inh,DYRK2; [1],0%
same,%Inh,EGFR; [1],38%
same,%Inh,EIF2AK1; [1],0%
same,%Inh,EPHA1; [1],54%
same,%Inh,EPHA2; [1],46%
same,%Inh,EPHA3; [1],21%
CCn1c(-c2cccnc2O)nc2cnccc21 [SB-736715],%Inh,DAPK2; [1],0%
same,%Inh,DAPK3; [1],0%
same,%Inh,DCAMKL1; [1],0%
same,%Inh,DCAMKL2; [1],3%
same,%Inh,DCAMKL3; [1],0%
same,%Inh,DDR1; [1],0%
same,%Inh,DDR2; [1],0%
same,%Inh,DLK; [1],19%
same,%Inh,DMPK2; [1],0%
same,%Inh,DMPK; [1],0%
same,%Inh,DRAK1; [1],0%
same,%Inh,DRAK2; [1],0%
same,%Inh,DYRK1A; [1],0%
same,%Inh,DYRK1B; [1],54%
same,%Inh,DYRK2; [1],0%
same,%Inh,EGFR; [1],7%
same,%Inh,EIF2AK1; [1],0%
same,%Inh,EPHA1; [1],0%
same,%Inh,EPHA2; [1],0%
same,%Inh,EPHA3; [1],0%
CSc1nn2c(=O)cc(N3CCOCC3)nc2n1Cc1cccc(C(F)(F)F)c1C [GSK2363608],%Inh,DAPK2; [2],9% and 0%
same,%Inh,DAPK3; [2],27% and 0%
same,%Inh,DCAMKL1; [2],10% and 0%
same,%Inh,DCAMKL2; [1],0%
same,%Inh,DCAMKL3; [2],34% and 0%
same,%Inh,DDR1; [2],7% and 4%
same,%Inh,DDR2; [1],0%
same,%Inh,DLK; [2],34% and 0%
same,%Inh,DMPK2; [2],24% and 2%
same,%Inh,DMPK; [1],0%
same,%Inh,DRAK1; [2],0% and 17%
same,%Inh,DRAK2; [2],0% and 8%
same,%Inh,DYRK1A; [2],23% and 21%
same,%Inh,DYRK1B; [2],8% and 13%
same,%Inh,DYRK2; [2],16% and 14%
same,%Inh,EGFR; [2],36% and 20%
same,%Inh,EIF2AK1; [1],0%
same,%Inh,EPHA1; [2],28% and 9%
same,%Inh,EPHA2; [2],5% and 0%
same,%Inh,EPHA3; [1],0%
Cc1ccc(NC(=O)Nc2cccc(C(F)(F)F)c2)cc1 [GSK955403],%Inh,DAPK2; 1 µM,3%
same,%Inh,DAPK3; 1 µM,24%
same,%Inh,DCAMKL1; 1 µM,0%
same,%Inh,DCAMKL2; 1 µM,0%
same,%Inh,DCAMKL3; 1 µM,13%
same,%Inh,DDR1; 1 µM,43%
same,%Inh,DDR2; 1 µM,65%
same,%Inh,DLK; 1 µM,0%
same,%Inh,DMPK2; 1 µM,0%
same,%Inh,DMPK; 1 µM,0%
same,%Inh,DRAK1; 1 µM,15%
same,%Inh,DRAK2; 1 µM,0%
same,%Inh,DYRK1A; 1 µM,0%
same,%Inh,DYRK1B; 1 µM,0%
same,%Inh,DYRK2; 1 µM,0%
same,%Inh,EGFR; 1 µM,0%
same,%Inh,EIF2AK1; 1 µM,0%
same,%Inh,EPHA1; 1 µM,17%
same,%Inh,EPHA2; 1 µM,0%
same,%Inh,EPHA3; 1 µM,0%
O=C(Nc1n[nH]c2nc(-c3nccs3)c(Br)cc12)C1CCCC1 [SB-742609],%Inh,DAPK2; [1],0%
same,%Inh,DAPK3; [1],5%
same,%Inh,DCAMKL1; [1],9%
same,%Inh,DCAMKL2; [1],16%
same,%Inh,DCAMKL3; [1],0%
same,%Inh,DDR1; [1],0%
same,%Inh,DDR2; [1],11%
same,%Inh,DLK; [1],14%
same,%Inh,DMPK2; [1],0%
same,%Inh,DMPK; [1],0%
same,%Inh,DRAK1; [1],4%
same,%Inh,DRAK2; [1],0%
same,%Inh,DYRK1A; [1],16%
same,%Inh,DYRK1B; [1],15%
same,%Inh,DYRK2; [1],35%
same,%Inh,EGFR; [1],32%
same,%Inh,EIF2AK1; [1],0%
same,%Inh,EPHA1; [1],17%
same,%Inh,EPHA2; [1],9%
same,%Inh,EPHA3; [1],0%
Nc1ncnc2[nH]c(-c3ccccc3)nc12 [AH5015],%Inh,DAPK2; [1],0%
same,%Inh,DAPK3; [1],27%
same,%Inh,DCAMKL1; [1],11%
same,%Inh,DCAMKL2; [1],0%
same,%Inh,DCAMKL3; [1],13%
same,%Inh,DDR1; [1],0%
same,%Inh,DDR2; [1],13%
same,%Inh,DLK; [1],21%
same,%Inh,DMPK2; [1],0%
same,%Inh,DMPK; [1],0%
same,%Inh,DRAK1; [1],5%
same,%Inh,DRAK2; [1],0%
same,%Inh,DYRK1A; [1],46%
same,%Inh,DYRK1B; [1],15%
same,%Inh,DYRK2; [1],68%
same,%Inh,EGFR; [1],25%
same,%Inh,EIF2AK1; [1],100%
same,%Inh,EPHA1; [1],16%
same,%Inh,EPHA2; [1],23%
same,%Inh,EPHA3; [1],0%
CS(=O)(=O)c1ccc(-c2c(-c3ncn[nH]3)sc(N3CCOCC3)c2C#N)cc1,%Inh,DAPK2; [1],0%
same,%Inh,DAPK3; [1],0%
same,%Inh,DCAMKL1; [1],19%
same,%Inh,DCAMKL2; [1],23%
same,%Inh,DCAMKL3; [1],19%
same,%Inh,DDR1; [1],0%
same,%Inh,DDR2; [1],18%
same,%Inh,DLK; [1],53%
same,%Inh,DMPK2; [1],15%
same,%Inh,DMPK; [1],0%
same,%Inh,DRAK1; [1],8%
same,%Inh,DRAK2; [1],0%
same,%Inh,DYRK1A; [1],1%
same,%Inh,DYRK1B; [1],0%
same,%Inh,DYRK2; [1],14%
same,%Inh,EGFR; [1],12%
same,%Inh,EIF2AK1; [1],21%
same,%Inh,EPHA1; [1],24%
same,%Inh,EPHA2; [1],19%
same,%Inh,EPHA3; [1],0%
Cn1ccc2ncnc(Oc3cccc(C(=O)Nc4ccccc4)c3)c21,%Inh,DAPK2; [1],24%
same,%Inh,DAPK3; [1],0%
same,%Inh,DCAMKL1; [1],28%
same,%Inh,DCAMKL2; [1],0%
same,%Inh,DCAMKL3; [1],0%
same,%Inh,DDR1; [1],0%
same,%Inh,DDR2; [1],9%
same,%Inh,DLK; [1],0%
same,%Inh,DMPK2; [1],0%
same,%Inh,DMPK; [1],11%
same,%Inh,DRAK1; [1],0%
same,%Inh,DRAK2; [1],12%
same,%Inh,DYRK1A; [1],2%
same,%Inh,DYRK1B; [1],24%
same,%Inh,DYRK2; [1],0%
same,%Inh,EGFR; [1],0%
same,%Inh,EIF2AK1; [1],18%
same,%Inh,EPHA1; [1],0%
same,%Inh,EPHA2; [1],0%
same,%Inh,EPHA3; [1],0%
Cc1nnc(-c2ccc3occ(-c4ccc(S(C)=O)cc4)c3c2)[nH]1 (stereo not shown),%Inh,DAPK2; [1],5%
same,%Inh,DAPK3; [1],10%
same,%Inh,DCAMKL1; [1],0%
same,%Inh,DCAMKL2; [1],0%
same,%Inh,DCAMKL3; [1],0%
same,%Inh,DDR1; [1],0%
same,%Inh,DDR2; [1],5%
same,%Inh,DLK; [1],0%
same,%Inh,DMPK2; [1],6%
same,%Inh,DMPK; [1],0%
same,%Inh,DRAK1; [1],26%
same,%Inh,DRAK2; [1],41%
same,%Inh,DYRK1A; [1],19%
same,%Inh,DYRK1B; [1],7%
same,%Inh,DYRK2; [1],45%
same,%Inh,EGFR; [1],0%
same,%Inh,EIF2AK1; [1],0%
same,%Inh,EPHA1; [1],0%
same,%Inh,EPHA2; [1],0%
same,%Inh,EPHA3; [1],0%
